Design in all cases: species or system human, MV4-11 + K-562 + COLO205 + SK-N-BE2 + OVCAR-8
For one test, the system named is STK11. The conditions noted are these: read-out: apparent Kd, n = 1.
In another test the test system is MAP2K2. The conditions noted are these: read-out: apparent Kd, n = 1.
The next test has as its system PIK3C2A. The conditions noted are these: read-out: apparent Kd, n = 1.
In the next test the test system is AKT3. The conditions noted are these: read-out: apparent Kd, n = 1.
The test system of a further test is PIM2. The conditions noted are these: read-out: apparent Kd; compound concentrations:100 nM and 1000 nM (sheet 'Samples'); n = 1.
A further test concerns ACVR1. The conditions noted are these: read-out: apparent Kd, n = 1.
A further test concerns NEK9. The conditions noted are these: read-out: apparent Kd, compound concentrations: 100 nM and 1000 nM (sheet 'Samples'), n = 1.
The next test relates to AKT2. The conditions noted are these: read-out: apparent Kd, n = 1.
For the next test, the system named is TGFBR1. The conditions noted are these: read-out: apparent Kd; compound concentrations:100 nM and 1000 nM (sheet 'Samples'); n = 1.
The next test has as its system PIK3C3. The conditions noted are these: read-out: apparent Kd, n = 1.
A further test relates to MAP4K5. The conditions noted are these: read-out: apparent Kd; compound concentrations:100 nM and 1000 nM (sheet 'Samples'); n = 1.
Another test concerns TP53RK. The conditions noted are these: read-out: apparent Kd, n = 1.
The subject of a further test is SLK. The conditions noted are these: read-out: apparent Kd; compound concentrations: 100 nM and 1000 nM (sheet 'Samples'), CATDS: 4.9346970439547798E-2; n = 1.
The subject of another test is IKBKE. The conditions noted are these: read-out: apparent Kd; compound concentrations:100 nM and 1000 nM (sheet 'Samples'); n = 1.
Another test has as its system MAP4K3. The conditions noted are these: read-out: apparent Kd; compound concentrations: 100 nM and 1000 nM (sheet 'Samples'), CATDS: 1.6349767602700901E-2; n = 1.
For the next test, the system named is MAP4K2. The conditions noted are these: read-out: apparent Kd; compound concentrations:100 nM and 1000 nM (sheet 'Samples'); n = 1.
The mark [1] stands for this setting: compound concentrations:100 nM and 1000 nM (sheet 'Samples').

Molecules are shown by their SMILES. Like-named read-outs stand apart in the source and are kept apart here.

Turning to `CNCC#Cc1c(F)ccc2c1/C(=C/c1[nH]ccc1OC)C(=O)N2.Cl` [RO0281601-001], the potency estimated from few doses with STK11 (compound concentrations: 100 nM and 1000 nM (sheet 'Samples'), CATDS: 2.1927929235579201E-2) was 1.93 µM.
For `COC(=O)c1cccc(NC(=O)NC2CCN(c3ccnc(Nc4cc(OC)c(OC)c(OC)c4)n3)C2)c1` (centres unmarked) [GSK1379767A], the potency estimated from few doses in the test on MAP2K2 (compound concentrations: 100 nM and 1000 nM (sheet 'Samples'), CATDS: 9.7469990790668801E-2) is 1.88 µM; with PIK3C2A (compound concentrations: 100 nM and 1000 nM (sheet 'Samples'), CATDS: 9.3691802712770805E-2) it was 2.08 µM.
Turning to `CS(=O)(=O)CCn1c(=O)c(Oc2ccc(F)cc2F)cc2cnc(NC3CCOCC3)nc21` [RO5027956-000], the potency estimated from few doses in the test with AKT3 (setting [1]) is 2.17 µM; with PIM2, 1.66 µM.
As to `COc1cc(Nc2nccc(-c3cnn4ncccc34)n2)cc(OC)c1` [GW801372X], the potency estimated from few doses with ACVR1 (compound concentrations: 100 nM and 1000 nM (sheet 'Samples'), CATDS: 2.2901948138858801E-2) was 0.739 µM; with NEK9 (CATDS: 4.3233777925034599E-2) it was 0.142 µM; in the test on PIK3C2A (compound concentrations: 100 nM and 1000 nM (sheet 'Samples'), CATDS: 1.7083513618659799E-2) it was 2.26 µM.
For the compound `CNc1cc(-c2ccc3c(N)n[nH]c3c2)nc(N)n1` [GSK2224810A], the potency estimated from few doses with AKT2 (setting [1]) was 1.88 µM; in the test on TGFBR1, 1.16 µM.
With `CNCc1ccc(-c2cc(-c3nc(-c4ccc(S(=O)(=O)C(C)C)cc4)cnc3N)on2)cc1` [VE-822], the potency estimated from few doses with ACVR1 (setting [1]) was 0.081 µM; in the test on AKT3 (setting [1]), 1.76 µM; in the test with MAP2K2 (setting [1]), 1.7 µM; with PIK3C3 (setting [1]), 0.5 µM.
For `CCN(CC)Cc1ccc(Nc2nccc(-c3cnn4ncccc34)n2)cc1` [GW780056X], the potency estimated from few doses in the test with NEK9 (CATDS: 2.0464339173062999E-2) is 1.22 µM.
In the case of `c1ccc(-c2n[nH]cc2Nc2ccnc3ccccc23)nc1` [GW694077X], the potency estimated from few doses in the test with AKT2 (compound concentrations: 100 nM and 1000 nM (sheet 'Samples'), CATDS: 2.2309238886047199E-2) is 2.35 µM; with PIK3C2A (compound concentrations: 100 nM and 1000 nM (sheet 'Samples'), CATDS: 2.3388870990997498E-2), 1.9 µM.
For `Cl.Cn1c(=O)c(Cc2ccccc2F)cc2cnc(NC3CCOCC3)nc21` [RO3305377-001], the potency estimated from few doses in the test with AKT3 (compound concentrations: 100 nM and 1000 nM (sheet 'Samples'), CATDS: 1.8504555943704901E-2) was 1.38 µM.
Turning to `Cc1occc1-c1nc(N)c(OC[C@@H](N)Cc2c[nH]c3ccccc23)cc1-c1cc2c(C)n[nH]c2cn1` [GSK1660450B], in the test with MAP4K5, the potency estimated from few doses was 0.0505 µM.
Take `COc1ccc(Nc2nccc(NCCNC(=O)Nc3cc(C)ccc3C)n2)cc1` [GSK1379899A]: in the test on AKT2 (compound concentrations: 100 nM and 1000 nM (sheet 'Samples'), CATDS: 3.9720416292935899E-2), the potency estimated from few doses is 2.19 µM.
In the case of `Cl.Nc1nc(-c2ccc3c(c2)C(=Cc2cc(Br)c(O)c(Br)c2)C(=O)N3)cs1` [GW407323A], the potency estimated from few doses in the test on TP53RK (compound concentrations: 100 nM and 1000 nM (sheet 'Samples'), CATDS: 2.8034660612356401E-2) was 1.95 µM.
Regarding `CC(C)N1CC(=O)N(C)c2cnc(Nc3cccc(S(=O)(=O)CCN4CCOCC4)c3)nc21` [BI00009348], the potency estimated from few doses in the test on SLK is 1.92 µM.
`Nc1nc(-c2ccc3c(N)n[nH]c3c2)cc(N2CCCC(NC(=O)c3ccccc3)C2)n1` (centres unmarked) [GSK2286775B]: the potency estimated from few doses is 1.37 µM in the test with AKT2 (setting [1]); 0.298 µM in the test on IKBKE; 1.56 µM in the test on MAP2K2 (setting [1]); 1.91 µM with PIK3C2A (setting [1]); 2.23 µM in the test with TP53RK (setting [1]).
With `NS(=O)(=O)c1ccc(NC=C2C(=O)Nc3ccc4ncsc4c32)cc1` [GW589933X], in the test on MAP4K3, the potency estimated from few doses was 2.07 µM.
With `COc1cc[nH]c1/C=C1\C(=O)Nc2ccc(F)c(C#C[C@@H](O)[C@@H](N)[C@@H](C)O)c21` [RO0283120-000], the results for the potency estimated from few doses in the test on MAP4K2 and in the test on STK11 (setting [1]) were 1.07 µM and 1.01 µM, respectively.
Take `CCn1c(-c2nonc2N)nc2cncc(C(=O)N3CC[C@H](N)C3)c21.Cl` [SB-772077-B]: the potency estimated from few doses in the test on PIM2 was 0.122 µM.
Consider `Nc1nccc(-c2ccc3c(N)n[nH]c3c2)n1` [GSK1034945A], for which the potency estimated from few doses in the test with TP53RK (setting [1]) is 1.54 µM.
Turning to `CCC(CC)(CC)n1cnc2c(N)ncnc21` [SKF-97620], the potency estimated from few doses in the test on PIK3C2A (compound concentrations: 100 nM and 1000 nM (sheet 'Samples'), CATDS: 2.66380598887557E-2) is 1.43 µM; in the test with PIK3C3 (compound concentrations: 100 nM and 1000 nM (sheet 'Samples'), CATDS: 3.20593447179814E-2), 0.852 µM.
Consider `CN[C@H](C#Cc1c(F)ccc2c1/C(=C/c1[nH]ccc1OC)C(=O)N2)CO.Cl` [RO0283049-001], for which the potency estimated from few doses in the test on STK11 (compound concentrations: 100 nM and 1000 nM (sheet 'Samples'), CATDS: 2.2375085806392098E-2) was 1.19 µM.

The values above are taken from publication PMC11062922 (Nature Chemical Biology, 2023).
